{"source": "PubChem BioAssay AID493034", "about": "(The Scripps Research Institute Molecular Screening Center, 2011)", "note": "Among all 2,400 compounds or so, about 2,200 (92%) were called active.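 How the source made its calls: active means mean inhibition over triplicate runs exceeds the cutoff derived for the earlier primary screen (cut at about 25% in these data); inactive means the rest.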 So high a share suggests a set chosen from earlier hits. The list shows a part of the results.", "data": [{"target": "Platelet-activating factor acetylhydrolase IB subunit alpha2 (Homo sapiens) (UniProt P68402)", "sequence (P68402 whole entry, looked up)": "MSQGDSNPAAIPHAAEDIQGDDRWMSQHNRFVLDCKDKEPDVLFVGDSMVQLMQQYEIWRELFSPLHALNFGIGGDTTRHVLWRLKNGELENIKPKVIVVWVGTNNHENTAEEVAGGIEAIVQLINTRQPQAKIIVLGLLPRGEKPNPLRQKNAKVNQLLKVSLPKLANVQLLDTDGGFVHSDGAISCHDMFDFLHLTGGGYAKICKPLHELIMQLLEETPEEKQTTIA", "experiment": "PAFAH1B2 inhibitors, confirmation, biochemical, fluorescence polarization, FP-rhodamine probe, triplicate (AID 493034);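 further: 0% = enzyme with DMSO and 100% = wells lacking PAFAH1B2 protein; inhibitors lower polarization by leaving the probe unbound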", "details": "recombinant PAFAH1B2, FP-rhodamine probe fluorescence polarization; at 3.39 µM; active compounds read high", "values": [{"molecule": "Cc1noc(NS(=O)(=O)c2ccc(NC(=O)CC34CC5CC(CC(Br)(C5)C3)C4)cc2)c1C", "inhibition": "30.9% (active)"}, {"molecule": "C/C(CC(C)(C)C1CCCCC1)=N\\NC(N)=S", "inhibition": "30.1% (active)"}, {"molecule": "CCN(Cc1ccccc1)C(=O)COC(=O)c1cc(S(=O)(=O)Nc2ccccc2OC)ccc1O", "inhibition": "23.2% (inactive)"}, {"molecule": "O=S(=O)(Nc1ccc2cn[nH]c2c1)c1ccc(Cl)cc1", "inhibition": "18.1% (inactive)"}, {"molecule": "C=C1C(=O)[C@@]23[C@H](O)C[C@@H]4C(C)(C)CC[C@H](O)[C@@]4(C)[C@@H]2CC[C@@H]1[C@H]3O", "inhibition": "84.8% (active)"}, {"molecule": "Cc1ccc(S(=O)(=O)N2CCCCC2)cc1C(=O)OCC(=O)N1c2ccccc2NC(=O)C1(C)C", "inhibition": "23.6% (inactive)"}, {"molecule": "NC(=NCCc1ccc(Cl)cc1)NS(=O)(=O)c1ccccc1", "inhibition": "49.9% (active)"}, {"molecule": "Cn1cnc2cc(NCc3ccc(Cl)cc3)ccc21", "inhibition": "35.2% (active)"}, {"molecule": "O=C(C[C@H]1C/C=C/CC[C@H](Cc2ccc(F)cc2)C(=O)O[C@H](c2ccccc2)CNC1=O)NCCO", "inhibition": "23.6% (inactive)"}, {"molecule": "CC1(c2ccc(Cl)cc2)NC(=S)N2C1NC(=S)N2c1ccccc1", "note": "(centres undefined)", "inhibition": "18.1% (inactive)"}, {"molecule": "C=CCSc1n[nH]c2nc3c(c(=O)n12)C1(CCCC1)Cc1ccccc1-3", "inhibition": "46.3% (active)"}, {"molecule": "O/N=C/c1ccc2ccccc2c1", "inhibition": "43.9% (active)"}, {"molecule": "Cc1cc(C)cc(NC(=O)Nc2ccc(-n3ccc(C(F)(F)F)n3)cc2)c1", "inhibition": "0.5% (inactive)"}, {"molecule": "CCC(C)c1c(N)n(S(=O)(=O)c2ccc(C)cc2)oc1=O", "note": "(centres undefined)", "inhibition": "23.5% (inactive)"}, {"molecule": "CC1(COS(N)(=O)=O)CCCCC1", "inhibition": "16.8% (inactive)"}, {"molecule": "CCOC(=O)C1CCCN(C(=O)Cc2c(C(=O)O)[nH]c3ccccc23)C1", "note": "(centres undefined)", "inhibition": "28.4% (active)"}, {"molecule": "O=C1OC(c2ccccc2)=N/C1=C/c1cccc(OC(=O)c2cccs2)c1", "inhibition": "15.5% (inactive)"}, {"molecule": "Cc1ccc(COc2ccc(/C=N/O)cc2)cc1", "inhibition": "22.1% (inactive)"}, {"molecule": "C[C@@H]1CN([C@H](C)CO)C(=O)c2cccc(NC(=O)NC3CCCCC3)c2O[C@@H]1CN(C)C(=O)Nc1ccc(C(F)(F)F)cc1", "inhibition": "55.7% (active)"}, {"molecule": "CCOCCCNC(=O)Cc1c(C(=O)O)[nH]c2ccc(Cl)cc12", "inhibition": "26.3% (active)"}, {"molecule": "O=C(CSc1ncn[nH]1)NCCc1ccc(Cl)cc1", "inhibition": "18.2% (inactive)"}, {"molecule": "O=c1c2c(nc3cc(-c4ccc(Cl)cc4)[nH]n13)CCS2", "inhibition": "11.7% (inactive)"}, {"molecule": "O=C(O)CCn1cc(/C=C/C(=O)c2ccc(Cl)cc2)c(-c2cccc(Br)c2)n1", "inhibition": "47.4% (active)"}, {"molecule": "CCc1ccc2[nH]c(O)c(N=NC3=NC(=O)CS3)c2c1", "inhibition": "22.3% (inactive)"}]}]}
